# Measurements taken from PubChem BioAssay (NCI).
# The panel holds about 83,000 compounds, 20% with a hit somewhere; the sample as a whole holds those more often.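 Assay: single dose, 48 h. Readout: percent growth (0 = no net growth; negative = cell death). Active: <10.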 A number with no mark means an inactive call. Active and inactive are the calls of the source.
# Test system: HOP-62 NSCLC
# Assay: NCI-60 one-dose screen, 48 h (100 = growth as untreated, 0 = no growth, -100 = all killed)
# Settings: 10 µM unless noted
# Description: Growth inhibition of the HOP-62 human Non-Small Cell Lung tumor cell line is measured as a screen for anti-cancer activity. Cells are grown in 96 well plates and exposed to the test compound for 48 hours. Compounds are tested at a single concentration, which is 10^-5 M for most compounds. The reported endpoint is percent growth (GI% or GIPRCNT), where numbers from 0 - 100% represent growth inhibition, and numbers from -100% - 0 represent cell death. For example, a value of 40 represents 60% growth inhibition. A value of 0 means no net growth occurred over the course of the experiment. A value of -40 indicates 40% of cells at the beginning of the experiment died by the end of the experiment. A value of -100 means all cells are dead at the end of the experiment.
# NCI-60 Human Tumor Cell Lines Screen was performed using the standard one-dose NCI protocol, which is described in more detail at https://dtp.cancer.gov/discovery_development/nci-60/default.htm.
# Compounds with GIPRCNT values below 10 were considered active. Activity score was based on GIPRCNT using the following formula: […]
# Score is 0 for GIPRCNT values of 100 or above, 50 for GIPRCNT values of 0, and 100 for GIPRCNT values of -100.
row,Structure (SMILES),growth
1,CC1CCc2c(C(=O)Nc3ncc(Cc4cccc([N+](=O)[O-])c4)s3)csc2C1 (stereo not given),26.8%
2,COc1ccc(-c2cc(-c3cccnc3)nc3sc4c(=O)[nH]c(-c5ccc(Cl)cc5)nc4c23)cc1OC,88.3%
3,CC(=O)Oc1ccc(N2C(=O)C(Cl)=C(Nc3cccc(C(F)(F)F)c3)C2=O)cc1,96.9%
4,Cc1ccc(C2=Nc3c(N)ncnc3NC(c3cccc(Nc4ccnc5cc(C(F)(F)F)ccc45)c3)C2)cc1 (stereo not given),41.1%
5,Nc1ncnc2c1C(c1ccc(Br)cc1)c1sc3c(F)cccc3c1O2 (stereo not given),90.1%
6,CCCCNC(=O)Oc1ccc(/C(=C(/C)Cc2ccc(OC)cc2)c2ccc(OCCN3CCCC3)cc2)cc1,79.1%
7,Cn1cc(C(=O)c2nc(-c3c[nH]c4ccccc34)no2)c2cc(F)ccc21,30.5%
8,O=C1Nc2ccc(C(=O)O)cc2/C1=N/c1nnc(Sc2ccccc2)s1,95%
9,O=C1Nc2ccccc2/C1=C/c1cccn1CCCCn1c2ccccc2c(=O)c2ccccc21,77.4%
10,C=C(CBr)[C@@H]1CC[C@]2(C(=O)O)CC[C@]3(C)[C@H](CC[C@@H]4[C@@]5(C)CCC(=O)C(C)(C)[C@@H]5CC[C@]43C)[C@@H]12,112%
11,COC1=CC(c2ccc[nH]2)=N/C1=C\c1[nH]c(C)c(C(=O)OC(C)C)c1C,-21.4% (active)
12,Nc1n[nH]c2ccc([C@H]3[C@@H]4C5CCC(C5)[C@@H]4c4c(ccc5[nH]ncc45)N3S(=O)(=O)C3CC3)cc12 (stereo not given in full),41.1%
13,O=[N+]([O-])c1cccc(-c2nc3cc4nc5ccccc5[nH]c4cc3n2)c1,95.7%
14,O=C(c1nn(-c2ccccc2)c2c1CC(NCc1ccc(F)cc1)CC2)N1CCCCC1 (stereo not given),114%
15,CCN1C(=O)N(CC)C2C1NN=c1s/c(=C\c3ccccc3F)c(=O)n12 (stereo not given),35.1%
16,CC(=O)c1c(C)nc2ccccc2c1/C=C/c1ccc(F)cc1,92%
17,CC1OC(n2c3ccccc3c3c4c(c5c6ccccc6[nH]c5c32)C(=O)N(CCN2CCCC2)C4=O)CC(O)C1O (stereo not given),35.2%
18,CCNCCNc1cc(-c2ccc(C(F)(F)F)cc2)c(C#N)c2nc3ccccc3n12,-67.7% (active)
19,O=S(=O)(Nc1cc(Cl)ccc1Cl)c1ccc(-c2cnc(C3CC3)o2)cc1,39.8%
20,CCCCCCCCCCCCCCCCCCOc1ccccc1CC(=O)OCC[N+](C)(C)C,4.93% (active)

row,Structure (SMILES),growth
1,O=C(Nc1cccc(-c2ccc(Cl)c(C(F)(F)F)c2)c1)C1CCN(Cc2cccc3cccnc23)CC1,62.3%
2,Nc1c(C(=O)Nc2ccccc2F)sc2nc3c(cc12)CCCC3,23.7%
3,CC(O)(c1ccccc1)C(c1ccccc1)C1CCCCN1 (stereo not given),99.3%
4,COc1ccc(/C=C(\C#N)n2nnc3cc(Cl)ccc32)cc1,40.8%
5,Cc1cc(S(=O)(=O)/N=C(\N)n2nc(C)c(C)c2C)c(SCc2ccccc2)cc1Cl,91.7%
6,CC(=O)n1nc(C(=O)OC(C)(C)c2ccccc2)c2ccccc21,97.3%
7,O=C(CN1C(=O)NC2NC(=O)NC21)N/N=C/c1ccccc1[N+](=O)[O-] (stereo not given),103%
8,C=C(C)[C@@H]1CC[C@]2(CO)CC[C@]3(C)[C@H](CC[C@@H]4[C@@]5(C)CC[C@H](NCO)C(C)(C)[C@@H]5CC[C@]43C)[C@@H]12,-61.9% (active)
9,COc1ccc(C/C(C)=C(/c2ccc(OCCN(C)C)cc2)c2ccc(OC(=O)NCc3ccccc3)cc2)cc1,83.3%
10,CCOC(=O)c1csc(NC(=O)COc2ccc(/C=C3\Oc4ccccc4C3=O)cc2)n1,72.6%
11,O=C1/C(=C/c2ccccc2O)CC/C1=C\c1ccccc1O,94%
12,C=C1C(=O)O[C@H]2[C@H]1CC/C(COC(=O)C(=O)c1cn(C)c3ccc(Cl)cc13)=C\CC[C@@]1(C)O[C@@H]21,-70.1% (active)
13,Cn1c(I)c(C#CCO[Si](C)(C)C(C)(C)C)c(=O)[nH]c1=O,96.9%
14,COc1ccc(CNc2c3ccccc3nc3ccccc23)cc1,53.9%
15,CC1CN(S(=O)(=O)c2oc(-c3ccc(Cl)cc3)nc2C#N)CC(C)O1 (stereo not given),101%
16,O=CN1N=C(c2cccc(Nc3ccnc4cc(Cl)ccc34)c2)CC1c1ccccc1 (stereo not given),37.2%
17,O=C(Nc1nc2cc(C(=O)N3CCN(C(c4ccccc4)c4ccccc4)CC3)ccc2o1)c1ccc(NC2CCCCC2)c([N+](=O)[O-])c1,47.4%
18,Fc1cnccc1C1CC(c2ccc(N3CCNCC3)cc2)=NN1 (stereo not given),83.2%
19,CCCn1cc2c(=O)nc3sc(Cc4ccccc4)c(C)n3c2n1,102%
20,COc1ccc(/C=C(\C#N)n2nnc3ccc(Cl)cc32)cc1,111%
